Data reported in the supplement of paper PMC9262897, “Low-cost anti-mycobacterial drug discovery using engineered E. coli” (Nature Communications, 2022).
Where a name gives a salt, the structure may show the parent alone. ± gives the standard deviation of the averaged measurements.

What was measured:
Test in all cases: growth (OD600 after 10 h); higher = more growth (less inhibition)
[1] = tested on: E. coli TESEC Alr+ wild-type control; conditions: compound 0.1 mM; raw OD600 reference: median of DMSO wells 0.241, cell-free background 0.041
Protocol: (§1)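 TESEC Mtb Alr E. coli, or the Alr+ wild-type control, in 384-well plates with Prestwick library compounds at 0.1 mM and 1% DMSO, across arabinose induction levels of 1E3 to 1E7 nM. Growth is read as OD600 after 10 h at 37 °C in triplicate biological replicates.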

E. coli TESEC Mtb Alr [2] = conditions: compound 0.1 mM
Protocol: as §1

E. coli TESEC Mtb Asd = conditions: compound 0.1 mM
Protocol: (§2)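 TESEC E. coli strains in which the native enzyme is deleted and replaced by arabinose-inducible Mtb Asd, DapB, CysH or TrpD, each grown in its selective medium. Strains were screened against the Prestwick library at 0.1 mM and 1% DMSO in 384-well format at low and high arabinose induction. Growth is read as OD600 after 10 h in triplicate.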

E. coli TESEC Mtb DapB = conditions: compound 0.1 mM
Protocol: as §2

[3] = tested on: E. coli TESEC Alr+ wild-type control; conditions: compound 0.1 mM; raw OD600 reference: median of DMSO wells 0.49, cell-free background 0.052
Protocol: (§3)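 TESEC Mtb Alr E. coli (ΔaraC ΔtolC ΔentC Δalr ΔdadX, arabinose-inducible Mtb Alr) or the Alr+ wild-type control strain, grown in defined M9-fructose medium without D-alanine in 96-well plates with Prestwick library compounds at 0.1 mM and 1% DMSO. Low Alr induction is 0.1 µM arabinose and high induction is 10 mM arabinose.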

E. coli TESEC Mtb Alr [4] = conditions: compound 0.1 mM; remark: listed apart in the source
Protocol: as §3

[5] = arabinose 1000 nM, raw OD600 reference: median of DMSO wells 0.294, cell-free background 0.041
[6] = arabinose 10000 nM, raw OD600 reference: median of DMSO wells 0.264, cell-free background 0.041
[7] = arabinose 100000 nM, raw OD600 reference: median of DMSO wells 0.201, cell-free background 0.041
[8] = arabinose 1000000 nM, raw OD600 reference: median of DMSO wells 0.193, cell-free background 0.041
[9] = arabinose 10000000 nM, raw OD600 reference: median of DMSO wells 0.146, cell-free background 0.041
[10] = arabinose induction (level): High, raw OD600 reference: median of DMSO wells 0.331, cell-free background 0.041
[11] = arabinose induction (level): Low, raw OD600 reference: median of DMSO wells 0.417, cell-free background 0.041
[12] = arabinose induction (level): High, raw OD600 reference: median of DMSO wells […], cell-free background 0.041
[13] = arabinose induction (level): Low, raw OD600 reference: median of DMSO wells 0.227, cell-free background 0.041
[14] = arabinose 100 nM, raw OD600 reference: median of DMSO wells 0.413, cell-free background 0.052
[15] = arabinose 10000000 nM, raw OD600 reference: median of DMSO wells […], cell-free background 0.052

SMILES | growth [1] | growth (E. coli TESEC Mtb Alr [2]; [5]) | growth (E. coli TESEC Mtb Alr [2]; [6]) | growth (E. coli TESEC Mtb Alr [2]; [7]) | growth (E. coli TESEC Mtb Alr [2]; [8]) | growth (E. coli TESEC Mtb Alr [2]; [9]) | growth (E. coli TESEC Mtb Asd; [10]) | growth (E. coli TESEC Mtb Asd; [11]) | growth (E. coli TESEC Mtb DapB; [12]) | growth (E. coli TESEC Mtb DapB; [13]) | growth [3] | growth (E. coli TESEC Mtb Alr [4]; [14]) | growth (E. coli TESEC Mtb Alr [4]; [15])
C[C@@H](O[C@H]1OCCN(Cc2n[nH]c(=O)[nH]2)[C@H]1c1ccc(F)cc1)c1cc(C(F)(F)F)cc(C(F)(F)F)c1 [Aprepitant] | 0.136 ± 0.0085 | 0.107 ± 0.0059 | 0.116 ± 0.033 | 0.0735 ± 0.0056 | 0.0675 ± 0.0089 | 0.0777 ± 0.0096 | 0.0693 ± 0.0052 | 0.0731 ± 0.019 | 0.128 ± 0.015 | 0.089 ± 0.023 | 0.386 ± 0.22 | 0.442 ± 0.012 | 0.0589 ± 0.0033
C[C@@H]1C[C@H]2[C@@H]3C[C@H](F)C4=CC(=O)C=C[C@]4(C)[C@@]3(F)[C@@H](O)C[C@]2(C)[C@@]1(O)C(=O)CO [Flumethasone] | 0.212 ± 0.0028 | 0.275 ± 0.013 | 0.256 ± 0.0067 | 0.188 ± 0.0075 | 0.154 ± 0.0069 | 0.127 ± 0.0043 | 0.231 ± 0.007 | 0.429 ± 0.022 | 0.193 ± 0.011 | 0.229 ± 0.014 | 0.543 ± 0.0085 | 0.402 ± 0.0073 | 0.307 ± 0.013
COC(=O)Nc1nc2ccc(SC(C)C)cc2[nH]1 [Methiazole] | 0.244 ± 0.0029 | 0.278 ± 0.0056 | 0.271 ± 0.0072 | 0.195 ± 0.013 | 0.219 ± 0.0056 | 0.151 ± 0.0024 | 0.365 ± 0.093 | 0.33 ± 0.048 | 0.204 ± 0.019 | 0.235 ± 0.035 | 0.523 ± 0.037 | 0.427 ± 0.0091 | 0.37 ± 0.025
CC1(C)O[C@@H]2C[C@H]3[C@@H]4C[C@H](F)C5=CC(=O)CC[C@]5(C)[C@H]4[C@@H](O)C[C@]3(C)[C@]2(C(=O)CO)O1 [Flurandrenolide] | 0.223 ± 0.0092 | 0.289 ± 0.015 | 0.2518 ± 0.0025 | 0.174 ± 0.022 | 0.161 ± 0.01 | 0.131 ± 0.0031 | 0.282 ± 0.038 | 0.448 ± 0.035 | 0.216 ± 0.0087 | 0.239 ± 0.0036 | 0.417 ± 0.041 | 0.406 ± 0.01 | 0.338 ± 0.011
S=c1[nH]cnc2nc[nH]c12 [Mercaptopurine] | 0.062 ± 0.002 | 0.0619 ± 0.0038 | 0.0528 ± 0.0011 | 0.0694 ± 0.0044 | 0.0545 ± 0.0019 | 0.0747 ± 0.0012 | 0.176 ± 0.021 | 0.167 ± 0.01 | 0.202 ± 0.01 | 0.211 ± 0.004 | 0.234 ± 0.018 | 0.334 ± 0.017 | 0.113 ± 0.01
O=C1NCC2(CCN(CCc3ccccc3)CC2)O1 [Fenspiride hydrochloride] | 0.248 ± 0.0052 | 0.288 ± 0.013 | 0.27 ± 0.0043 | 0.199 ± 0.0053 | 0.185 ± 0.0044 | 0.148 ± 0.0017 | 0.366 ± 0.098 | 0.45 ± 0.025 | 0.199 ± 0.011 | 0.253 ± 0.048 | 0.487 ± 0.054 | 0.415 ± 0.0097 | 0.336 ± 0.0092
NS(=O)(=O)Cc1noc2ccccc12 [Zonisamide] | 0.252 ± 0.013 | 0.301 ± 0.012 | 0.2543 ± 0.0014 | 0.203 ± 0.0022 | 0.19 ± 0.0041 | 0.139 ± 0.0077 | 0.296 ± 0.019 | 0.389 ± 0.02 | 0.201 ± 0.0092 | 0.234 ± 0.012 | 0.453 ± 0.018 | 0.406 ± 0.0079 | 0.353 ± 0.018
CC(=O)Oc1ccccc1C(=O)Oc1ccccc1C(=O)O [Acetylsalicylsalicylic acid] | 0.253 ± 0.0046 | 0.275 ± 0.0063 | 0.266 ± 0.016 | 0.203 ± 0.011 | 0.181 ± 0.0064 | 0.142 ± 0.0078 | 0.325 ± 0.1 | 0.421 ± 0.069 | 0.19 ± 0.014 | 0.209 ± 0.0043 | 0.449 ± 0.04 | 0.4179 ± 0.0027 | 0.352 ± 0.023
C#C[C@]1(O)CC[C@H]2[C@@H]3CCC4=CC(=O)CC[C@@H]4[C@H]3CC[C@@]21CC [Norgestrel-(-)-D] | 0.225 ± 0.017 | 0.271 ± 0.0042 | 0.2581 ± 0.0012 | 0.193 ± 0.014 | 0.179 ± 0.0092 | 0.145 ± 0.007 | 0.374 ± 0.051 | 0.429 ± 0.018 | 0.191 ± 0.0085 | 0.234 ± 0.04 | 0.517 ± 0.04 | 0.413 ± 0.018 | 0.331 ± 0.039
CC(C)NCC(O)c1cc(O)cc(O)c1 (stereo not given) [Metaproterenol sulfate, orciprenaline sulfate] | 0.247 ± 0.0097 | 0.291 ± 0.0065 | 0.268 ± 0.01 | 0.2 ± 0.03 | 0.185 ± 0.011 | 0.144 ± 0.0048 | 0.283 ± 0.046 | 0.346 ± 0.019 | 0.177 ± 0.013 | 0.183 ± 0.015 | 0.635 ± 0.09 | 0.411 ± 0.011 | 0.352 ± 0.029
NNc1nncc2ccccc12 [Hydralazine hydrochloride] | 0.142 ± 0.0062 | 0.262 ± 0.022 | 0.256 ± 0.0092 | 0.174 ± 0.013 | 0.12 ± 0.0069 | 0.13 ± 0.0019 | 0.206 ± 0.017 | 0.25 ± 0.021 | 0.19 ± 0.0027 | 0.229 ± 0.033 | 0.448 ± 0.049 | 0.404 ± 0.0077 | 0.304 ± 0.018
OC(c1cc(C(F)(F)F)nc2c(C(F)(F)F)cccc12)C1CCCCN1 (stereo not given) [Mefloquine hydrochloride] | 0.0408 ± 0.00093 | 0.0401 ± 0.0013 | 0.0392 ± 0.0005 | 0.0403 ± 0.00056 | 0.0392 ± 0.00017 | 0.0398 ± 0.00036 | 0.0511 ± 0.0036 | 0.055 ± 0.0046 | 0.0464 ± 0.00035 | 0.0483 ± 0.0032 | 0.04863 ± 0.00045 | 0.199 ± 0.23 | 0.0512 ± 0.00055
CN1CCC(=C2c3ccccc3CCc3cccnc32)CC1 [Azatadine maleate] | 0.1961 ± 0.0017 | 0.271 ± 0.0097 | 0.256 ± 0.0041 | 0.178 ± 0.0055 | 0.18 ± 0.0037 | 0.132 ± 0.0041 | 0.209 ± 0.017 | 0.313 ± 0.045 | 0.18 ± 0.014 | 0.186 ± 0.018 | 0.59 ± 0.059 | 0.4 ± 0.013 | 0.338 ± 0.018
CN1CCN2c3ccccc3Cc3ccccc3C2C1 (stereo not given) [Mianserine hydrochloride] | 0.179 ± 0.0089 | 0.198 ± 0.013 | 0.283 ± 0.017 | 0.211 ± 0.014 | 0.142 ± 0.011 | 0.17 ± 0.0078 | 0.222 ± 0.042 | 0.303 ± 0.04 | 0.189 ± 0.0025 | 0.243 ± 0.03 | 0.4446 ± 0.0027 | 0.424 ± 0.0035 | 0.318 ± 0.015
O=C(O)CCNC(=O)c1ccc(/N=N/c2ccc(O)c(C(=O)O)c2)cc1 [Balsalazide Sodium] | 0.276 ± 0.0079 | 0.318 ± 0.0085 | 0.2664 ± 0.0024 | 0.213 ± 0.0045 | 0.206 ± 0.0036 | 0.138 ± 0.0021 | 0.252 ± 0.008 | 0.434 ± 0.012 | 0.232 ± 0.0039 | 0.241 ± 0.014 | 0.465 ± 0.057 | 0.394 ± 0.035 | 0.378 ± 0.014
